Source: PubChem BioAssay
Only a selection was taken, and hits are over-represented in it overall.
Dicer inh: inhibitors of human Dicer processing of pre-microRNA | 47,000 compounds, 6% hits | cat-ELCCA pre-miR-21 Dicer processing, chemiluminescence; hits give high values | z-score at 25 µM; in the data active = z-score above about 3, passing the limit was not always enough;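 also: plate controls were vehicle for no effect and no enzyme for full effect; higher signal means more uncleaved substrate so more Dicer inhibition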
* marks the source's active call; other numbers are inactive results.

SMILES	Dicer inh
C=C(C)Cc1c(C)nc(SCC(=O)C(C)(C)C)nc1OC(=O)N(C)C	1.9
O=c1c2ccccc2[nH]c(=S)n1-c1ccc(F)cc1F	0.83
O=c1c2ccccc2nc(/C=C/c2ccc([N+](=O)[O-])o2)n1-c1ccccc1Cl	-0.34
CCc1c(C(=O)OC)c2cc(O)ccc2n1Cc1ccccc1	-0.36
Cc1nc2c(Br)cc(Br)cc2c(=O)n1-c1cccc(C(F)(F)F)c1	-0.26
O=C1C(=Cc2cccc3ccccc23)N2CCC1CC2	1.6
CCCCCOc1ccc2c(c1)oc(=O)c1ccccc12	0.02
Oc1ccc(C2(c3ccc(O)cc3)CCCCC2)cc1	3.1*
CCC1C(C#N)=C(N)Oc2c1c(=O)oc1ccccc21 (stereo not given)	-0.66
Cc1nc2ccccc2c(=O)n1-c1ccccc1	-1.2
C=CC1CC2CCN1C(C(=O)c1ccnc3ccc(OC)cc13)C2 (stereo not given)	-1.1
Fc1ccc(CNCCc2c[nH]c3ccccc23)cc1F	1.3
Cc1ccc(-n2c(C)nc3cc(Cl)ccc3c2=O)cc1Cl	-1
O=C(c1ccco1)c1cn(Cc2ccc(Br)cc2)c2ccccc12	-0.67
Cc1ccccc1-n1c(/C=C/c2ccc([N+](=O)[O-])o2)nc2ccccc2c1=O	5.5*
CC1(C)CN=C(Nc2ccccc2)S1	3*
OC(CN1CC=C(c2ccccc2)CC1)C(F)(F)F (stereo not given)	1.1
O=C1CN=C(c2ccc(Cl)cc2)c2oc3ccccc3c2N1	0.52
COc1cccc(-n2c(/C=C/c3ccco3)nc3ccccc3c2=O)c1	0.91
N#CC1=C(SCc2ccccc2)SCNC1=O	-1.4
CN(C)C(=O)Oc1nnc(SCc2ccc(Cl)cc2Cl)n1-c1cccc(Cl)c1	0.42
Oc1ccc(Br)cc1CN1CCN(Cc2cccc(F)c2)CC1	7*
Cc1cccc(CNCCc2c[nH]c3ccccc23)c1	0.46
Fc1ccc(CNC2CN3CCC2CC3)cc1 (stereo not given)	3.1*
Clc1ccc(C2NN=C3C4CCN(CC4)C32)cc1Cl (stereo not given)	0.36
SMILES	Dicer inh
CCOc1ccccc1NC1=NCCS1	1
O=c1c2ccccc2nc(/C=C/c2ccc([N+](=O)[O-])o2)n1-c1ccc(O)cc1	0.79
C=CCOc1ccc(C2SCC(=O)Nc3c2c(=O)[nH]n3C(C)CC)cc1 (stereo not given)	0.31
CC(N)[C@H](O)c1ccc(O)c(O)c1 (stereo not given in full)	4.1*
NCCCNc1ccc([N+](=O)[O-])c2cccnc12	0.82
Cc1cccc(Cl)c1NC1=NCCCS1	0.14
O=C1C(c2ccccc2)C(=O)N(c2ccccc2)C(=O)N1c1ccccc1	-0.69
CCC(C)n1[nH]c(=O)c2c1NC(=O)CSC2c1ccc(OC)cc1 (stereo not given)	-0.44
CC1CC(O)(c2ccccc2)C(C)CN1C (stereo not given)	3.6*
CCCn1c(C)c(C(=O)OCC)c2cc(O)ccc21	6.8*
NCC(=O)c1ccc(Cl)cc1	0.75
CC(=O)c1ccc(Cl)c(-n2c(=S)[nH]c3ccccc3c2=O)c1	-0.99
COc1ccc(C2SCC(=O)Nc3c2c(=O)[nH]n3C2CCOC(C)(C)C2)cc1 (stereo not given)	-0.66
CC1(C)CN=C(NCc2ccccn2)S1	4*
C=CCC1(CC(C)C)C(=O)NC(=O)NC1=O	0.12
Cc1ccc2[nH]c(=S)n(-c3ccc(Br)c(C)c3)c(=O)c2c1	1.7
CCC(C)n1[nH]c(=O)c2c1NC(=O)CSC2c1ccc(OC(C)C)cc1 (stereo not given)	-0.71
CC12CCC3(C[C@@H]1CCC1C2CCC2(C)C1CC[C@]2(C)O)OCCO3 (stereo not given in full)	0.6
O=C1/C(=C/c2ccc(-c3ccccc3)cc2)N2CCC1CC2	-1.1
O=C1CCCN1C(=O)c1ccc(F)cc1	0.26
CN1CCc2c(sc3c2C(=O)NC(c2cccnc2)N3)C1 (stereo not given)	-1.3
O=C(Cn1cc(C(=O)c2ccccc2)c2ccccc21)NCc1ccc2c(c1)OCO2	3.5*
O=C(CNC1CCCCC1)c1ccc(O)c(O)c1	10*
O=C1CC(c2cccnc2)Nc2ccc3ccccc3c21 (stereo not given)	3.5*
C=CCSc1nc2ccccc2c(=O)n1-c1ccc(OC)cc1	-0.02
SMILES	Dicer inh
CCCc1nc(SCC(=O)c2ccc(Cl)cc2)nc(OC(=O)N(C)C)c1C	10
COc1ccc(CSC2C(C(=O)NNC(=O)c3ccc(Cl)cc3Cl)C3CCN2CC3)cc1 (stereo not given)	-0.38
C[C@H](N)[C@H](O)c1ccc(O)c(O)c1	5.6
CCN1CCN(c2ncnc3nc[nH]c23)CC1	0.02
O=c1c2cc(Br)cc(Br)c2[nH]c(=S)n1-c1ccc2c(c1)OCCO2	2.3
N#CC(C#N)=NNc1c(Cl)cc(C(F)(F)F)cc1Cl	-0.79
c1ccc(CN2CCN(C3CCCCC3)CC2)cc1	3.1*
C[C@@]12C[C@H](O)CCN1CCc1ccccc12	0.35
CSc1ccc(CN2CCN(Cc3ccc(F)cc3)CC2)cc1	2.4
